Holding throughout (assay): NCI-60 one-dose screen, 48 h (100 = growth as untreated, 0 = no growth, -100 = all killed)
One test deals with A549/ATCC NSCLC. The note with it: 10 µM unless noted.
A further test has as its system K-562 leukemia. The note with it: 10 µM unless noted.
The test system of another test is SF-295 CNS. The note with it: 10 µM unless noted.
The next test deals with SF-539 CNS. The note with it: 10 µM unless noted.
Another test concerns UACC-257 melanoma. The note with it: 10 µM unless noted.
A further test has as its system HCT-15 colon. The note with it: 10 µM.
In another test the test system is HT29 colon. The note with it: 10 µM unless noted.
The next test has as its system SNB-75 CNS. The note with it: 10 µM unless noted.
The next test has as its system PC-3 prostate. The note with it: 10 µM unless noted.
Another test has as its system SK-MEL-5 melanoma. The note with it: 10 µM unless noted.
The subject of the next test is SK-MEL-2 melanoma. The note with it: 10 µM unless noted.
In the next test the test system is ACHN renal. The note with it: 10 µM unless noted.
In another test the test system is A498 renal. The note with it: 10 µM unless noted.
Another test has as its system HL-60(TB) leukemia. The note with it: 10 µM unless noted.
The test system of a further test is OVCAR-8 ovarian. The note with it: 10 µM unless noted.
Another test has as its system IGROV1 ovarian. The note with it: 10 µM.
In a further test the test system is HS 578T breast. The note with it: 10 µM unless noted.
In a further test the test system is T-47D breast. The note with it: 10 µM unless noted.
The test system of the next test is HCC-2998 colon. The note with it: 10 µM unless noted.
The next test concerns OVCAR-4 ovarian. The note with it: 10 µM unless noted.

This is part of a sample that, as a whole, favours compounds with a hit. Of some 83,000 tested, about 20% had one in any assay.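 48-hour exposure, single concentration, 96-well plates; percent growth endpoint where 0 means no net growth. Active: below 10.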 Values without a mark were called inactive. Active and inactive are the calls of the source.

`CCC(C)/C=C(C)/C=C/C(=O)c1c(O)c(-c2ccc(O)cc2)c[nH]c1=O` (configuration not stated): the growth in the test with A549/ATCC NSCLC was 63.1%; in the test with K-562 leukemia, 39.2%; in the test on SF-295 CNS, 57.5%; in the test with SF-539 CNS it was 61.7%; in the test with UACC-257 melanoma, 55.8%; in the test on HCT-15 colon, 38.8%. For the same molecule, the growth in the test with HT29 colon is 14.3%; in the test with SNB-75 CNS it was 51.5%; with PC-3 prostate, 45%; in the test on SK-MEL-5 melanoma, 63.4%; with SK-MEL-2 melanoma, 89.1%; in the test with ACHN renal, 50.5%. Besides, the growth is 47.6% with A498 renal; 36% in the test on HL-60(TB) leukemia; 51.2% in the test on OVCAR-8 ovarian; 40.7% in the test with IGROV1 ovarian; 52.7% with HS 578T breast; 48.6% with T-47D breast. Besides, the growth in the test on HCC-2998 colon is 47.5%.
As to `CC1(C)N=C(N)N=C(N)N1c1ccc(CCCCc2ccc(Cl)cc2S(=O)(=O)F)c(Cl)c1`, the growth with A549/ATCC NSCLC is 9.77% (active); in the test with K-562 leukemia, 14.5%; in the test on SF-295 CNS it was 22.9%; in the test on SF-539 CNS, 19.6%; with UACC-257 melanoma, 10.1%; with HCT-15 colon it was 22.4%. Moreover, the growth in the test on HT29 colon was 11.4%; in the test with SNB-75 CNS it was 51.9%; in the test on PC-3 prostate, 21.3%; in the test on SK-MEL-5 melanoma, 19.5%; with SK-MEL-2 melanoma, 38.3%; in the test with ACHN renal, 18.7%. Besides, the growth is 54.7% with A498 renal; 15.5% in the test on HL-60(TB) leukemia; 15.2% with OVCAR-8 ovarian; 50.3% with OVCAR-4 ovarian; 30.7% in the test on IGROV1 ovarian; 65.5% in the test on HS 578T breast. For the same molecule, the growth in the test on T-47D breast was 28.6%; with HCC-2998 colon, 32%.
In the case of `CCC1CN1P(=O)(OCCOC)N1CC1CC` (configuration not stated), the growth in the test on A549/ATCC NSCLC is 101%; in the test on K-562 leukemia, 109%; in the test with SF-539 CNS it was 97.1%; with UACC-257 melanoma, 96.7%; in the test on HCT-15 colon, 99.4%; in the test on HT29 colon, 104%. Also, the growth in the test on SNB-75 CNS was 92.9%; in the test with PC-3 prostate, 98.2%; with SK-MEL-5 melanoma it was 109%; in the test on SK-MEL-2 melanoma it was 126%; with ACHN renal it was 103%; in the test with A498 renal, 119%. The growth in the test on HL-60(TB) leukemia is 119%; in the test with OVCAR-8 ovarian, 105%; in the test on OVCAR-4 ovarian, 109%; in the test with IGROV1 ovarian, 111%; in the test on HS 578T breast, 114%; with T-47D breast it was 104%. For the same molecule, the growth in the test with HCC-2998 colon was 104%.
As for `O=C(CI)Nc1ccc(Br)cc1`, the growth is 90.9% in the test on A549/ATCC NSCLC; -41.1% (active) in the test with K-562 leukemia; 98.2% with SF-295 CNS; 95.8% in the test with SF-539 CNS; 92.9% in the test on UACC-257 melanoma; 1.13% (active) in the test on HCT-15 colon. Also, the growth with HT29 colon was -87.4% (active); with SNB-75 CNS, 96.7%; with PC-3 prostate it was 87.3%; in the test with SK-MEL-5 melanoma it was 62.6%; in the test with SK-MEL-2 melanoma, 76.4%; in the test with ACHN renal, -79.8% (active). Besides, the growth in the test with A498 renal is 142%; in the test with HL-60(TB) leukemia, 69.6%; in the test on OVCAR-8 ovarian, 11.9%; in the test on OVCAR-4 ovarian, 27.4%; with IGROV1 ovarian, -55.2% (active); in the test on HS 578T breast it was 132%. In addition, the values for the growth with T-47D breast and in the test on HCC-2998 colon were 26.7% and 102%, respectively.
Consider `O=CN1N=C(c2ccc3c(c2)OCO3)CC1c1sc(N(CCCl)CCCl)nc1Cl` (configuration not stated), for which the growth in the test on A549/ATCC NSCLC is 83.9%; with K-562 leukemia, 85.4%; in the test on SF-295 CNS, 104%; with SF-539 CNS, 102%; in the test with UACC-257 melanoma it was 84.4%; in the test on HCT-15 colon it was 99.5%. For the same molecule, the growth was 97.9% in the test with HT29 colon; 90.8% in the test on SNB-75 CNS; 88.2% in the test on PC-3 prostate; 101% in the test with SK-MEL-5 melanoma; 92.9% in the test on SK-MEL-2 melanoma; 93.4% with ACHN renal. The growth with A498 renal is 97.7%; with HL-60(TB) leukemia it was 88.6%; in the test with OVCAR-8 ovarian, 92.9%; in the test on OVCAR-4 ovarian, 100%; in the test on IGROV1 ovarian it was 93.2%; with HS 578T breast it was 79.8%. The growth in the test on T-47D breast is 84.1%; in the test on HCC-2998 colon, 106%.
`COc1cc2c(cc1OC)CN(C)C(C)C2` (configuration not stated): the growth in the test with A549/ATCC NSCLC is 93.6%; in the test on K-562 leukemia it was 101%; with SF-295 CNS, 99%; in the test on SF-539 CNS it was 105%; in the test on UACC-257 melanoma, 104%; in the test with HCT-15 colon, 102%. In addition, the growth is 93.2% in the test on HT29 colon; 87.3% with SNB-75 CNS; 97.4% in the test with PC-3 prostate; 101% in the test on SK-MEL-5 melanoma; 100% with SK-MEL-2 melanoma; 106% in the test on ACHN renal. Further, the growth in the test on A498 renal was 84%; with HL-60(TB) leukemia, 87.9%; in the test on OVCAR-8 ovarian, 105%; in the test with OVCAR-4 ovarian, 103%; with IGROV1 ovarian, 111%; in the test with HS 578T breast it was 107%. The growth in the test on T-47D breast was 97.3%; in the test on HCC-2998 colon, 97.5%.
Consider `COc1ccc(/C=C\c2cc(OC)c(OC)c(OC)c2)cc1N/C=C\C(=O)c1c[nH]c2ccccc12`, for which the growth was 28.4% with A549/ATCC NSCLC; 13.7% with K-562 leukemia; -11.8% (active) in the test with SF-295 CNS; -43.4% (active) in the test with SF-539 CNS; 78.2% with UACC-257 melanoma; 12.5% in the test with HCT-15 colon. The growth was -3.93% (active) with HT29 colon; 19.1% in the test on SNB-75 CNS; 10.4% with PC-3 prostate; -53.9% (active) in the test with SK-MEL-5 melanoma; 32.3% with SK-MEL-2 melanoma; 15% in the test with ACHN renal. Further, the growth was -13.6% (active) in the test with A498 renal; -11.4% (active) in the test with HL-60(TB) leukemia; 21.4% in the test with OVCAR-8 ovarian; 21.8% with IGROV1 ovarian; 37.5% with HS 578T breast; 81.7% with T-47D breast. Also, the growth in the test on HCC-2998 colon was 21.4%.
On to `O=[As]c1ccc(C(=O)c2ccc(Oc3ccccc3)cc2)cc1` (configuration not stated), for which the growth in the test on A549/ATCC NSCLC was -94.8% (active); in the test with K-562 leukemia, -17.8% (active); in the test on SF-295 CNS, -65.1% (active); in the test with SF-539 CNS, -98.4% (active); with UACC-257 melanoma it was -99.4% (active); in the test on HCT-15 colon, -78.3% (active). The growth is -77.6% (active) with HT29 colon; -92% (active) with SNB-75 CNS; -61.4% (active) in the test with PC-3 prostate; -100% (active) in the test with SK-MEL-5 melanoma; -95.2% (active) in the test with SK-MEL-2 melanoma; -100% (active) in the test on ACHN renal. Also, the growth was -97.7% (active) with A498 renal; -23.4% (active) in the test with HL-60(TB) leukemia; -97.3% (active) with OVCAR-8 ovarian; -91.2% (active) in the test on OVCAR-4 ovarian; -54.1% (active) in the test on IGROV1 ovarian; 59.7% in the test on HS 578T breast. Moreover, the values for the growth with T-47D breast and in the test on HCC-2998 colon were -47.2% (active) and -93.9% (active), respectively.
